Test results: the supplement of paper PMC6089552
The whole screen tested about 3,200 compounds, of which about 300 (9.4%) showed activity. For the sample, actives were picked, then their nearest neighbours and some compounds at random.

Test system: A673/TR/shEF
Experiment: cell viability (LOESS-normalised, relative to median of negative controls) (log2 ratio); higher = more viable cells (less compound effect), active = hit call of the paper (over 3 MAD below the median)
Conditions: treatment time: 72 h
How it was run: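 Viability of A673/TR/shEF Ewing sarcoma cells was determined by CellTiter-Glo luminescence. The cells, at 1,500 per well in 384-well plates, were grown with or without doxycycline from 24 h before compound addition to switch on EWS-FLI1 shRNA knockdown, then exposed for three days to library compounds at two or more concentrations or to DMSO controls. Signals were LOESS-corrected plate by plate, normalised to the negative-control median and log2-transformed.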

[1] = 0.25 µM, library screen: screen1, EWS-FLI1 expression: high (no doxycycline)
[2] = 0.25 µM, library screen: screen1, EWS-FLI1 expression: low (doxycycline-induced shRNA knockdown)
[3] = 2.5 µM, library screen: screen1, EWS-FLI1 expression: high (no doxycycline)
[4] = 2.5 µM, library screen: screen1, EWS-FLI1 expression: low (doxycycline-induced shRNA knockdown)
[5] = 0.103 µM, library screen: screen3, EWS-FLI1 expression: high (no doxycycline)
[6] = 0.103 µM, library screen: screen3, EWS-FLI1 expression: low (doxycycline-induced shRNA knockdown)
[7] = 0.308 µM, library screen: screen3, EWS-FLI1 expression: high (no doxycycline)
[8] = 0.308 µM, library screen: screen3, EWS-FLI1 expression: low (doxycycline-induced shRNA knockdown)
[9] = 0.926 µM, library screen: screen3, EWS-FLI1 expression: high (no doxycycline)
[10] = 0.926 µM, library screen: screen3, EWS-FLI1 expression: low (doxycycline-induced shRNA knockdown)
[11] = 2.8 µM, library screen: screen3, EWS-FLI1 expression: high (no doxycycline)
[12] = 2.8 µM, library screen: screen3, EWS-FLI1 expression: low (doxycycline-induced shRNA knockdown)
[13] = 8.3 µM, library screen: screen3, EWS-FLI1 expression: high (no doxycycline)
[14] = 8.3 µM, library screen: screen3, EWS-FLI1 expression: low (doxycycline-induced shRNA knockdown)
[15] = 25 µM, library screen: screen3, EWS-FLI1 expression: high (no doxycycline)
[16] = 25 µM, library screen: screen3, EWS-FLI1 expression: low (doxycycline-induced shRNA knockdown)
[17] = 0.25 µM, library screen: screen2, EWS-FLI1 expression: high (no doxycycline)
[18] = 0.25 µM, library screen: screen2, EWS-FLI1 expression: low (doxycycline-induced shRNA knockdown)
[19] = 2.5 µM, library screen: screen2, EWS-FLI1 expression: high (no doxycycline)
[20] = 2.5 µM, library screen: screen2, EWS-FLI1 expression: low (doxycycline-induced shRNA knockdown)
[21] = 0.025 µM, library screen: screen1, EWS-FLI1 expression: high (no doxycycline)
[22] = 0.025 µM, library screen: screen1, EWS-FLI1 expression: low (doxycycline-induced shRNA knockdown)
[23] = 25 µM, library screen: screen1, EWS-FLI1 expression: high (no doxycycline)
[24] = 25 µM, library screen: screen1, EWS-FLI1 expression: low (doxycycline-induced shRNA knockdown)

Measured: cell viability (log2)

O=c1c(O)c(-c2cc(O)c(O)c(O)c2)oc2cc(O)ccc12
inactive: [1] 0.128 | [2] -0.0317 | [3] 0.0648 | [4] 0.111

COc1cc(CN2CCN(Cc3cccc(F)c3)CC2)cc2c1OCO2
inactive: [1] 0.0873 | [2] 0.0661 | [3] 0.0312 | [4] 0.0566

COc1ccc(-c2ccc3c(N4CCOCC4)nc(N4C[C@@H](C)O[C@@H](C)C4)nc3n2)cc1CO
inactive: [5] -0.102 | [6] -0.0255 | [7] -0.124 | [8] -0.0614 | [9] -0.171 | [10] -0.169
active: [11] -0.379 | [12] -0.377 | [13] -0.748 | [14] -0.617 | [15] -1.51 | [16] -1.39

COc1ccc(-c2ccc3c(N4CCOC[C@@H]4C)nc(N4CCOC[C@@H]4C)nc3n2)cc1CO
active: [5] -0.268 | [6] -0.292 | [7] -0.621 | [8] -0.525 | [9] -1.05 | [10] -0.821 | [11] -1.66 | [12] -1.37 | [13] -1.89 | [14] -1.59 | [15] -1.94 | [16] -1.78

COc1cc(/C=C2\SC(NC(C)=O)=NC2=O)cc(Br)c1OC
inactive: [1] 0.0313 | [2] 0.0267 | [3] 0.0885 | [4] 0.0962

O=C(O)Cc1cc(I)c(Oc2cc(I)c(O)c(I)c2)c(I)c1
inactive: [1] 0.0518 | [2] 0.0863 | [3] 0.0776 | [4] -0.0191

COC(=O)[C@H](O)[C@H]1C(C)(C)[C@H](O)[C@@H]2CC3=C4CC(=O)O[C@@H](c5ccco5)[C@]4(C)CC[C@@H]3[C@@]1(C)C2=O
inactive: [1] 0.0837 | [2] 0.0423 | [3] 0.0416 | [4] -0.137

COc1ccc(C2NC(=O)NC(C)=C2C(=O)Nc2ccccc2Cl)cc1OC (configuration not stated)
inactive: [1] 0.0783 | [2] 0.013 | [3] 0.0736 | [4] -0.0647

CCCCCCCCCCCCCCC[C@H](O)[C@H](N)CO
inactive: [17] 0.153 | [18] 0.105 | [19] 0.146 | [20] 0.102

CCCCCCCCCCCCC/C=C/[C@@H](O)[C@@H](N)CO
inactive: [21] 0.0541 | [22] 0.028 | [1] 0.0998 | [2] 0.0415 | [17] 0.0615 | [18] 0.0389 | [3] 0.0515 | [4] 0.0695 | [19] 0.162 | [20] 0.0866
active: [23] -4.25 | [24] -4.31

CCCCCCCC/C=C/CCCCCCCC(=O)OC(CO)COC(=O)CCCCCCCCCCCCCCC (configuration not stated)
inactive: [17] 0.242 | [18] 0.101 | [19] 0.231 | [20] 0.152

CCC(C)n1ncn(-c2ccc(N3CCN(c4ccc(OC[C@H]5CO[C@](Cn6cncn6)(c6ccc(Cl)cc6Cl)O5)cc4)CC3)cc2)c1=O (some centres not stated)
inactive: [5] -0.00587 | [6] -0.0322 | [7] 0.0158 | [8] 0.0366 | [9] 0.0942 | [10] 0.0808 | [11] 0.0248 | [12] 0.0437 | [13] -0.13 | [14] 0.0912 | [15] 0.0658 | [16] 0.11

COC(=O)C(O)c1ccccc1 (configuration not stated)
inactive: [1] 0.0881 | [2] 0.0567 | [3] 0.0992 | [4] 0.015

Nc1ccc2c3c(cccc13)C(=O)NC2=O
inactive: [18] 0.0582 | [19] 0.0677 | [20] 0.123
active: [17] -0.219

COc1cc(/C=C/C=O)cc(OC)c1OC
inactive: [1] 0.0589 | [2] 0.0132 | [3] 0.0586 | [4] 0.0289

OC1C=CC(Br)C(O)C1O (configuration not stated)
inactive: [17] 0.12 | [18] 0.141 | [19] 0.0654 | [20] 0.0803

FC(F)(F)c1ccc(/C=C/c2nc(COc3ccc(CCCCn4ccnn4)cc3)co2)cc1
inactive: [6] -0.0943
active: [5] -0.325 | [7] -0.568 | [8] -0.12 | [9] -0.774 | [10] -0.153 | [11] -1.45 | [12] -0.118 | [13] -1.63 | [14] -0.193 | [15] -1.47 | [16] -0.184

CC(=O)OC1CC[C@@]2(C)C(CC[C@H]3[C@@H]4CC=C(C(C)=O)[C@@]4(C)C(=O)C[C@@H]32)C1 (some centres not stated)
inactive: [1] 0.0289 | [2] 0.0314 | [3] 0.141 | [4] 0.0915

COC(=O)C[C@H]1C(C)(C)[C@H](O)[C@@H]2CC3=C4CC(O)O[C@@H](c5ccoc5)[C@]4(C)CCC3[C@@]1(C)C2=O (some centres not stated)
inactive: [1] 0.0798 | [2] 0.183 | [3] 0.141 | [4] 0.127

COc1ccc(CCNCC(O)c2ccc(O)cc2)cc1OC (configuration not stated)
active: [19] -0.721 | [20] -0.108
inactive: [17] 0.167 | [18] -0.0395

COc1ccc(CCN(C)CCc2ccc(OC)c(OC)c2)cc1OC
inactive: [17] 0.187 | [18] 0.0366 | [19] 0.198 | [20] 0.0294

C[C@H](NCCc1ccc(O)cc1)[C@H](O)c1ccc(O)cc1
inactive: [5] -0.0282 | [6] 0.0403 | [1] 0.119 | [2] 0.0926 | [17] 0.11 | [18] 0.0788 | [7] 0.0762 | [8] 0.0395 | [9] 0.0419 | [10] 0.0833 | [3] 0.157 | [4] 0.125 | [19] 0.0729 | [20] -0.0642 | [11] 0.0463 | [12] 0.0441 | [13] 0.098 | [14] 0.0382 | [15] 0.0513 | [16] 0.0444

CC1(C)C(=O)C=C[C@]2(C)[C@H]3CC[C@@]4(C)[C@H](c5ccoc5)OC(=O)[C@H]5O[C@]54[C@]3(C)C=C[C@@H]12
inactive: [1] 0.0993 | [2] 0.0207 | [3] 0.1 | [4] 0.161

CC(=O)O[C@H]1C[C@@H](OC(C)=O)C(C)(C)C2C[C@@H](OC(C)=O)[C@@]3(C)C4=CC(=O)OC(=O)[C@]4(C)CCC3[C@]21C (some centres not stated)
inactive: [1] 0.0349 | [2] 0.118 | [3] 0.174 | [4] 0.189

CC1(C)C(=O)[C@@H]2C[C@@]3(O)C4=CC(=O)O[C@@H](c5ccoc5)[C@]4(C)CCC3C(C)(C2=O)[C@H]1CC(=O)O (some centres not stated)
inactive: [1] 0.0688 | [2] 0.13 | [3] 0.086 | [4] 0.0264

O=C(O)c1ccc(OC2CSC2)cc1
inactive: [1] -0.0489 | [2] 0.0317 | [3] 0.0805 | [4] 0.0727

CC(C)N1C(=O)/C(=C/c2ccc(N(C)C)cc2)SC1=S
inactive: [1] 0.23 | [2] 0.276 | [3] 0.232 | [4] 0.349

O=C1Nc2ccc(I)cc2/C1=C/c1cc(Br)c(O)c(Br)c1
inactive: [21] 0.115 | [22] -0.011 | [1] 0.134 | [2] -0.0458 | [17] 0.275 | [18] 0.0983 | [3] 0.0489 | [4] 0.0445 | [19] 0.0633 | [20] 0.123 | [23] -0.0847 | [24] 0.107

CN(C)c1ccc(/C=C2\C(=O)Nc3ccccc32)cc1
active: [17] -1.84 | [18] -0.565 | [3] -0.163 | [19] -2.61 | [20] -0.918 | [23] -0.158
inactive: [21] 0.182 | [22] 0.00152 | [1] 0.171 | [2] 0.0583 | [4] 0.0499 | [24] 0.195

O=C(O)CN(CC(=O)O)Cc1cc2c(cc1O)Oc1cc(O)c(CN(CC(=O)O)CC(=O)O)cc1C21OC(=O)c2ccccc21
inactive: [1] 0.133 | [2] 0.0463 | [3] 0.15 | [4] 0.0168

COc1ccc(NC(=O)/C(=C/c2cccnc2)NC(=O)c2cccs2)cc1
inactive: [1] 0.123 | [2] 0.163 | [3] 0.1 | [4] 0.101

Brc1ccc(CN2CCN(Cc3ccco3)CC2)cc1
inactive: [1] 0.0694 | [2] 0.0304 | [3] 0.0829 | [4] -0.00775

CC1=C(C(=O)OC2CCCC2)C(c2coc3ccc(Cl)cc3c2=O)C2=C(CCCC2=O)N1 (configuration not stated)
inactive: [1] 0.123 | [2] 0.0763 | [3] 0.136 | [4] -0.0126

CC(C)c1c(O)ccc2c1CC[C@H]1C(C)(C)CCC[C@]21C
inactive: [1] 0.0946 | [2] 0.115 | [3] 0.166 | [4] 0.269

CCN(CC)C(=S)SSC(=S)N(CC)CC
active: [1] -1.42 | [2] -0.538 | [9] -4.24 | [10] -2.11 | [3] -2.82 | [4] -1.78 | [19] -4.17 | [20] -0.213 | [11] -4.24 | [12] -4.26 | [13] -4.26 | [14] -4.27 | [15] -4.26 | [16] -4.25
inactive: [5] 0.0335 | [6] 0.117 | [17] 0.112 | [18] 0.121 | [7] -0.158 | [8] 0.0728

Cc1cc(Cl)ccc1OCC(O)CN1CCN(C)CC1 (configuration not stated)
inactive: [1] 0.0377 | [2] 0.029 | [3] 0.0948 | [4] 0.184
